Results reported in PubChem BioAssay (Tox21).
Values joined by “and” are separate entries in the source; they are usually repeats but may differ in a detail not shown here. Identical values can stand only once. Inconclusive results are not listed. More than one record can exist for a structure, and the calls need not agree. Active and inactive are the calls of the source. Unless noted, the call rests on the fitted dose curve; in most records, active means well fitted curve in the direction sought with a large enough effect in the repeat runs; inconclusive means weak or mixed curves; inactive means no such curve, though single readings can be large; an effect the other way counts as inactive or inconclusive.

How the values were obtained:
[1] = target: Progesterone receptor (Homo sapiens) (UniProt P06401); assay: qHTS assay to identify small molecule agonists of the progesterone receptor (PR) signaling pathway (AID 1346784; calls by dose curve; further: nearly all actives have a fitted effect of over 30% in size)
Progesterone receptor (Homo sapiens), sequence (P06401 whole entry, looked up): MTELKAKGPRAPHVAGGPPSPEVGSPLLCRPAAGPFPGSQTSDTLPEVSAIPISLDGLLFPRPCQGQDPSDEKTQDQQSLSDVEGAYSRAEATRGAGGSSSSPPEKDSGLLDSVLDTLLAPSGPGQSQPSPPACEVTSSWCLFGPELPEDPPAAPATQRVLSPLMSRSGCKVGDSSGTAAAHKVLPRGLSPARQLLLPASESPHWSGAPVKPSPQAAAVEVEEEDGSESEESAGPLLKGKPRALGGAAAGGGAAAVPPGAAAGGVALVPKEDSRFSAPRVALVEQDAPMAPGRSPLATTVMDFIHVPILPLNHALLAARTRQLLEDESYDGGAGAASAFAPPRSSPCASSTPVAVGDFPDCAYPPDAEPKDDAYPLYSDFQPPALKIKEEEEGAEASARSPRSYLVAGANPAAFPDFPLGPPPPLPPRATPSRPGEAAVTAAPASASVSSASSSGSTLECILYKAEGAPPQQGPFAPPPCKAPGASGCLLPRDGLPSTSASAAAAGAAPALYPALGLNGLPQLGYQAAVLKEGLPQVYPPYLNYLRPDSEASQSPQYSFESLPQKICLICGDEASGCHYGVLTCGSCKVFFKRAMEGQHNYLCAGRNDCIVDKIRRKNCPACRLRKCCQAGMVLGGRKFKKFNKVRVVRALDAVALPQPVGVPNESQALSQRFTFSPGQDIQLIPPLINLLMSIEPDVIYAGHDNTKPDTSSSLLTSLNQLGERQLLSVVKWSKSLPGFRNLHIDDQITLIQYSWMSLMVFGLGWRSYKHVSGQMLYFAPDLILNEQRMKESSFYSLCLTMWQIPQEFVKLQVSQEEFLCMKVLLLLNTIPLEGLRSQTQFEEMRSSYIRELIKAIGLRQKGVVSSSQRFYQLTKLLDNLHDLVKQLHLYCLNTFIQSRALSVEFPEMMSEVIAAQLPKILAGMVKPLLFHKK
Procedure, shortened: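 Cells (PR-UAS-bla HEK 293T, GripTite) were plated in assay medium containing 2% charcoal-stripped FBS and incubated 6 hr. Test compounds in DMSO were added for 16 hr at 37C. FRET substrate was then loaded for 2 hr at room temperature before fluorescence reading.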

[2] = target: Progesterone receptor (Homo sapiens) (UniProt P06401); assay: qHTS assay to identify small molecule antagonists of the progesterone receptor (PR) signaling pathway (AID 1346795; active means well fitted inhibition curve with a large enough effect in the signal ratio in the repeat runs, not every such curve was filed as active; the % refers to the signal ratio; further: potency means the concentration at half of the fitted maximal effect)
Procedure, shortened: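 Antagonist mode: compounds tested against 1 nM (final) promegestone stimulation in HEK293T cells expressing PR-UAS-bla reporter, 16 hr at 37C, 5% CO2; beta-lactamase activity detected via B/G FRET substrate after 2 hr at room temperature.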

[3] = qHTS assay to identify small molecule antagonists of the progesterone receptor (PR) signaling pathway - cell viability counter screen (AID 1346798); further: nearly all actives have a fitted effect of over 50% in size; further: potency means the concentration at half of the fitted maximal effect
Procedure, shortened: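 Counter screen for cytotoxicity: viability of PR-UAS-bla HEK293T cells was measured with CellTiter-Glo luminescence following 16 hr compound exposure in the presence of R5020.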

[4] = qHTS assay to identify small molecule agonists of the progesterone receptor (PR) signaling pathway - cell viability counter screen (AID 1346799; calls by dose curve; further: nearly all actives have a fitted effect of over 45% in size; further: potency means the concentration at half of the fitted maximal effect)
Procedure, shortened: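 Cells (PR-UAS-bla HEK293T) are plated at 3,000/well in 2% charcoal-stripped FBS medium, rested 6 hr, dosed and incubated 16 hr at 37C. CellTiter-Glo is then added and luminescence measured after 30 min at room temperature.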

[5] = qHTS assay to identify small molecule antagonists of the TGF-beta/Smad signaling pathway - cell viability counter screen (AID 1346824); further: nearly all actives have a fitted effect of over 50% in size
Procedure, shortened: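 SBE-bla HEK 293T cells were plated overnight at 37 C, then given compounds in DMSO plus TGF-beta1 (added as 0.25 ng/mL solution) for 5 hr. After the bla read, CellTiter-Glo was added to the same wells and luminescence read after 30 min at room temperature.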

[6] = qHTS assay to identify small molecule agonists of the TGF-beta/Smad signaling pathway - cell viability counter screen (AID 1346829); further: top concentration of the series differs between compounds; nearly all actives have a fitted effect of over 45% in size
Procedure, shortened: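 Luminescence from CellTiter-Glo, read after a 30 min room-temperature incubation, gives cell viability of SBE-bla HEK 293T cells treated 5 hr with compounds at 37 C.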

[7] = qHTS assay to identify small molecule agonists of the TGF-beta/Smad signaling pathway (AID 1346859; active means well fitted activation curve with a large enough effect in the signal ratio in the repeat runs, not every such curve was filed as active; the % refers to the signal ratio; further: series mostly up to about 77 µM)
Procedure, shortened: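 Reporter line: HEK 293T with stably integrated SBE-controlled beta-lactamase. Compound exposure lasts 5 hr at 37 C and 5% CO2; substrate loading follows for 2 hr at room temperature, with emission read at 460 and 530 nm.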

[8] = target: Thyrotropin-releasing hormone receptor (Homo sapiens) (UniProt P34981); assay: qHTS assay to identify small molecule antagonists of the thyrotropin-releasing hormone receptor (TRHR) signaling pathway (AID 1346877; active means well fitted inhibition curve with a large enough effect in the repeat runs, not every such curve was filed as active; further: series mostly up to about 51 µM)
Thyrotropin-releasing hormone receptor (Homo sapiens), sequence (P34981 whole entry, looked up): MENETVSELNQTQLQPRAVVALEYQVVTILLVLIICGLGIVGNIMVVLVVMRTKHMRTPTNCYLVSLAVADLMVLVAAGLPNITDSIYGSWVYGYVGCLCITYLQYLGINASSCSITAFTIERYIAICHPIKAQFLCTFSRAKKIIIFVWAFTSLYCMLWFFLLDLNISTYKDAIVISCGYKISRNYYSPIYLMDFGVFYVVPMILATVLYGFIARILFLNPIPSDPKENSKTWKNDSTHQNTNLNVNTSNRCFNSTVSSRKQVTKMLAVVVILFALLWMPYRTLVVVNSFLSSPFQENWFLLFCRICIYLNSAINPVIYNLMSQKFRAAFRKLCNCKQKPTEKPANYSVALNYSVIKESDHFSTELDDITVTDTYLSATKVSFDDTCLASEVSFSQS
Procedure, shortened: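 Screening used HEK293 cells engineered with TRHR, with a brief 5 min room-temperature compound exposure preceding addition of TRH to 1 nM. The read-out was kinetic calcium-dye fluorescence, concentration-response from 15 doses in triplicate.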

[9] = target: Thyrotropin-releasing hormone receptor (Homo sapiens) (UniProt P34981); assay: qHTS assay to identify small molecule agonists of the thyrotropin-releasing hormone receptor (TRHR) signaling pathway (AID 1346891; calls by dose curve;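 further: HEK293 cells expressing TRHR with calcium dye readout; series mostly up to about 58 µM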)
Procedure, shortened: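 Cells: TRHR-Hek293, seeded and incubated 18 h. Dye loading: 2 h at 37 °C. Compound added from DMSO stock by pin tool. Read-out: kinetic calcium fluorescence over 3 min.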

[10] = Human pregnane X receptor (PXR) small molecule agonists, qHTS cell viability counter screen (AID 1346977); further: nearly all actives have a fitted effect of over 50% in size; further: potency means the concentration at half of the fitted maximal effect
Procedure, shortened: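 Cytotoxicity counter screen run in the same wells as the PXR luciferase assay, using PXR-Luc HepG2 cells in charcoal-stripped serum medium. Viability: CellTiter-Fluor fluorescence after 24hr compound treatment.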

[11] = Caspase-3/7 induction in HepG2 cells by small molecules, qHTS assay (AID 1346978); further: nearly all actives have a fitted effect of over 15% in size; further: potency means the concentration at half of the fitted maximal effect
Procedure, shortened: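 Wild-type HepG2 cells (2,000/well) were settled 5 h at 37 C, 5% CO2, then exposed to compounds in DMSO for 17 h. Caspase-3/7 activity was read by luminescence 30 min after adding Caspase-Glo 3/7 reagent at room temperature.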

[12] = Caspase-3/7 induction in CHO-K1 cells by small molecules, qHTS cell viability counter screen (AID 1346979); further: nearly all actives have a fitted effect of over 35% in size; further: potency means the concentration at half of the fitted maximal effect
Procedure, shortened: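 Cytotoxicity counter screen run in parallel with the caspase-3/7 assay: CHO-K1 cells, 16hr compound treatment at 37C, then CellTiter-Fluor for 1hr before fluorescence reading.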

[13] = Caspase-3/7 induction in CHO-K1 cells by small molecules, qHTS assay (AID 1346980); further: nearly all actives have a fitted effect of over 15% in size
Procedure, shortened: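 Wild-type cells were seeded at 1,500 per well and settled 5 hr at 37 C, 5% CO2, then exposed to DMSO-dissolved compounds for 17 hr. Caspase-Glo 3/7 reagent was added, and luminescence was read after 30min at room temperature.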

[14] = Caspase-3/7 induction in HepG2 cells by small molecules, qHTS cell viability counter screen (AID 1346981); further: series mostly up to about 92 µM; nearly all actives have a fitted effect of over 30% in size
Procedure, shortened: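 Multiplexed with the caspase-3/7 assay: HepG2 cells, 16 hr compound treatment, CellTiter-Fluor viability detection by fluorescence.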

[15] = target: Nuclear receptor subfamily 1 group I member 2 (Homo sapiens) (UniProt O75469); assay: Human pregnane X receptor (PXR) small molecule agonists, qHTS assay (AID 1346982); further: nearly all actives have a fitted effect of over 35% in size; further: potency means the concentration at half of the fitted maximal effect
Nuclear receptor subfamily 1 group I member 2 (Homo sapiens), sequence (O75469 whole entry, looked up): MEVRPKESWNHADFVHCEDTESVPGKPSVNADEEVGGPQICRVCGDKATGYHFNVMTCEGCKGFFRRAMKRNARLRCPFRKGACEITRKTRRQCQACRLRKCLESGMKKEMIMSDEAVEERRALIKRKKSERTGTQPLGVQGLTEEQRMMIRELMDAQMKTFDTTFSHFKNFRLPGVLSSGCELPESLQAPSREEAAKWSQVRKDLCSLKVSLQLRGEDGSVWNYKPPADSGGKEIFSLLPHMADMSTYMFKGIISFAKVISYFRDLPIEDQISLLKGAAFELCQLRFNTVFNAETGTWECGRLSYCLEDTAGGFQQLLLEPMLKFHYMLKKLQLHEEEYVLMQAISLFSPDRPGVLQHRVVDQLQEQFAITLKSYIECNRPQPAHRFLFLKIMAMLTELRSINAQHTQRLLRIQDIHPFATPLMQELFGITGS
Procedure, shortened: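 We seeded PXR-Luc HepG2 cells in assay medium containing 5% charcoal-stripped FBS, added compounds 5 hr later, incubated 24 hr, and read luminescence with ONE-Glo reagent.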

[16] = target: Acetylcholinesterase (Homo sapiens) (UniProt P22303); assay: Acetylcholinesterase (AChE) small molecule antagonists: enzyme-based qHTS assay (AID 1347397; calls by dose curve; further: nearly all actives have a fitted effect of over 55% in size); details: Potency: AChE enzyme activity inhibition
Acetylcholinesterase (Homo sapiens), sequence (P22303 whole entry, looked up): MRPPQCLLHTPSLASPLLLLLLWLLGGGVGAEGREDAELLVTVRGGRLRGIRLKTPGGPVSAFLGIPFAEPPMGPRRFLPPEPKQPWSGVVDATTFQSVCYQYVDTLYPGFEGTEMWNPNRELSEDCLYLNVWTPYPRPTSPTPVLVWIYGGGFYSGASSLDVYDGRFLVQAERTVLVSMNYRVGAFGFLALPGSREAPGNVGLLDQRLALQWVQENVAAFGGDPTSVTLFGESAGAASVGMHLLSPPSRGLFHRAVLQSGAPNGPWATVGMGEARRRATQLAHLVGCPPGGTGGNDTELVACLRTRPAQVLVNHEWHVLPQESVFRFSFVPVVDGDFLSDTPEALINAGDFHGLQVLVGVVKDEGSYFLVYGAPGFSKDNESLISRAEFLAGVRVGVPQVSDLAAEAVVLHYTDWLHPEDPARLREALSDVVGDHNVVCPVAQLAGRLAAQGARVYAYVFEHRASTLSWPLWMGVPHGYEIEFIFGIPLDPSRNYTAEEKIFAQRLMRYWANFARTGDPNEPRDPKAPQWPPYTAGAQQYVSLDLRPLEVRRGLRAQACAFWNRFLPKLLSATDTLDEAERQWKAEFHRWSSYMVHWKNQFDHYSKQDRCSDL
Procedure, shortened: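 Recombinant human AChE, dispensed at 50 mU/mL, was preincubated with Tox21 10K compounds or DMSO vehicle for 30 min at room temperature. DTNB plus acetylthiocholine was then added, and thiocholine was measured colorimetrically after a further 10 min.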

[17] = target: Nuclear receptor subfamily 1 group I member 2 (Rattus norvegicus) (UniProt Q9R1A7); assay: Rat pregnane X receptor (rPXR) activation by small molecules, qHTS assay (AID 1346983); details: rPXR luciferase reporter cells, One-Glo luminescence, 24 h; max activation: stronger effect = higher value; further: nearly all actives have a fitted effect of over 20% in size
Nuclear receptor subfamily 1 group I member 2 (Rattus norvegicus), sequence (Q9R1A7 whole entry, looked up): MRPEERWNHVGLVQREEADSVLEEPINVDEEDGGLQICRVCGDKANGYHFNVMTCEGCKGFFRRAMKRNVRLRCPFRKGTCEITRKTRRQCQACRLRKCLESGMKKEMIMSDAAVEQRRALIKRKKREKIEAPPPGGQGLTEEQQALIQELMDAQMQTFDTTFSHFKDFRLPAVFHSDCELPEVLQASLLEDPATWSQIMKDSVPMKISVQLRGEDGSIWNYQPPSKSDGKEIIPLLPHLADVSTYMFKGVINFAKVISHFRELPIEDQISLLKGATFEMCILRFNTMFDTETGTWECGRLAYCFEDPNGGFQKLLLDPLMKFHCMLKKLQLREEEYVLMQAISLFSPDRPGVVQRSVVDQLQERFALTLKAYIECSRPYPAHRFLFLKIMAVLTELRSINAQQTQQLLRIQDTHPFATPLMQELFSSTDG
Procedure, shortened: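 Cell-based rPXR luciferase reporter assay, 2,000 cells per well, rested 5hr at 37 C before compound addition in DMSO, then 24 hr at 37 C. One-Glo reagent was added and luminescence read after 30 min at room temperature.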

[18] = target: Nuclear receptor subfamily 1 group I member 2 (Homo sapiens) (UniProt O75469); assay: CYP3A4 induction through human pregnane X receptor (PXR) by small molecules, qHTS assay (AID 1346984); further: nearly all actives have a fitted effect of over 40% in size
Procedure, shortened: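 qHTS, concentration-response format: HepG2 DPX-2 line, PXR/CYP3A4-luc. Exposure 24 h, 37C. Substrate Luciferin-IPA 3uM final, 3 h. Detection One-Glo, 30 min RT.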

[19] = target: Nuclear receptor subfamily 1 group I member 2 (Homo sapiens) (UniProt O75469); assay: Human pregnane X receptor (PXR) activation by small molecules, qHTS assay (AID 1346985); further: nearly all actives have a fitted effect of over 40% in size
Procedure, shortened: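 DPX-2 cells (HepG2 co-transfected with a PXR response element and a CYP3A4-promoter luciferase construct) were seeded at 2,000 per well, rested 5 hr at 37C, then exposed to DMSO-dissolved compounds for 24 hr. Activation was read as luciferase luminescence.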

[20] = target: Acetylcholinesterase (Homo sapiens) (UniProt P22303); assay: Acetylcholinesterase (AChE) small molecule antagonists: colormetric cell-based qHTS assay (AID 1347395; calls by dose curve; further: nearly all actives have a fitted effect of over 30% in size)
Procedure, shortened: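 Cells (SH-SY5Y, 2,000 per well) are seeded and left overnight at 37 C. Compound is added for 30 min, then DTNB and acetylthiocholine for a further 90 min at 37 C before absorbance-based thiocholine detection.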
On the % scale 0 is the no-effect control and ±100 the full control effect.

C=CC(=C)C
inactive: Potency [1] | Potency [2] | Potency [3] | Potency [4] | Potency [5] | Potency [6] | outcome [7] | Potency [8] | Potency [9] | Potency [10] | Potency [11] | Potency [12] | Potency [13] | Potency [14] | Potency [15] | Potency [16]

CC(C)=CCN1CC[C@@]2(C)c3cc(O)ccc3C[C@@H]1[C@@H]2C
inactive: Potency [1] | Potency [2] | Potency [3] | Potency [4] | Potency [5] | Potency [6] | outcome [7] | Potency [8] | Potency [9] | Potency [11] | Potency [12] | Potency [13] | Potency [14] | Potency [15]
active: Potency [10] 17 µM

CN1C(=O)[C@@H](NC(=O)c2cc3ccccc3[nH]2)N=C(c2ccccc2)c2ccccc21
inactive: Potency [1] | Potency [2] | Potency [3] | Potency [4] | Potency [5] | Potency [6] | outcome [7] | Potency [8] | Potency [9] | Potency [10] | Potency [11] | Potency [12] | Potency [14] | Potency [15] | max activation [17] -0.0388% | Potency [18] | Potency [19] | Potency [20] | Potency [16]

Nc1cc(Cl)ccc1Cl
inactive: Potency [1] | Potency [2] | Potency [3] | Potency [4] | Potency [5] | Potency [6] | outcome [7] | Potency [8] | Potency [9] | Potency [10] | Potency [11] | Potency [12] | Potency [13] | Potency [14] | Potency [15] | Potency [20] | Potency [16]

C=CCBr
inactive: Potency [1] | Potency [2] | Potency [3] | Potency [4] | Potency [5] | Potency [6] | outcome [7] | Potency [8] | Potency [9] | Potency [10] | Potency [11] | Potency [12] | Potency [13] | Potency [14] | Potency [15] | Potency [20] | Potency [16]

O=C(N[C@H]1N=C(c2ccccc2F)c2cccc3c2N(CC3)C1=O)c1cc2ccccc2[nH]1
inactive: Potency [1] | Potency [2] | Potency [3] | Potency [4] | Potency [5] | Potency [6] | outcome [7] | Potency [8] | Potency [9] | Potency [10] | Potency [11] | Potency [12] | Potency [13] | Potency [14] | Potency [20] | Potency [16]
active: Potency [15] 18.8 µM

[O-][Cl+3]([O-])([O-])O
inactive: Potency [1] | Potency [2] | Potency [3] | Potency [4] | Potency [5] | Potency [6] | outcome [7] | Potency [8] | Potency [9] | Potency [10] | Potency [11] | Potency [12] | Potency [13] | Potency [14] | Potency [15] | Potency [20] | Potency [16]

CCC(C)Br (stereo not given)
inactive: Potency [1] | Potency [2] | Potency [3] | Potency [4] | Potency [5] | Potency [6] | outcome [7] | Potency [8] | Potency [9] | Potency [10] | Potency [11] | Potency [12] | Potency [13] | Potency [14] | Potency [15] | Potency [20] | Potency [16]

CC1(C)C(C=C(Cl)Cl)C1C(=O)OC(C#N)c1ccc(F)c(Oc2ccccc2)c1 (stereo not given)
active: Potency [2] 13.7 µM
inactive: Potency [1] | Potency [3] | Potency [4] | Potency [5] | Potency [6] | outcome [7] | Potency [8] | Potency [9] | Potency [10] | Potency [11] | Potency [14] | Potency [15] | Potency [20] | Potency [16]

CCN(CC)C(=S)S
inactive and 27.1 µM (active): Potency [11]
28.2 µM (active) and inactive: Potency [10]
17.1 µM (active) and inactive: Potency [4]
inactive: Potency [1] | Potency [5] | Potency [6] | outcome [7] | Potency [13] | Potency [14] | Potency [18] | Potency [19] | Potency [20] | Potency [16]
active: Potency [2] 49 µM and 6.82 µM and 13.7 µM | Potency [3] 61.6 µM and 7.65 µM and 17.2 µM | Potency [12] 13.8 µM and 7.65 µM and 27.3 µM | Potency [15] 27.1 µM and 61.1 µM

Cc1cnc2c(C(=O)O)c(Cl)ccc2c1
inactive: Potency [1] | Potency [2] | Potency [3] | Potency [4] | Potency [5] | Potency [6] | outcome [7] | Potency [8] | Potency [9] | Potency [10] | Potency [11] | Potency [12] | Potency [13] | Potency [14] | Potency [15] | Potency [20] | Potency [16]

Brc1cccc(-c2ccccc2)c1
inactive: Potency [1] | Potency [2] | Potency [3] | Potency [4] | Potency [5] | Potency [6] | outcome [7] | Potency [8] | Potency [9] | Potency [10] | Potency [11] | Potency [12] | Potency [13] | Potency [14] | Potency [20] | Potency [16]
active: Potency [15] 24.5 µM

CCC1(CC)C(=O)N=C(O)NC1=O
inactive: Potency [1] | Potency [2] | Potency [3] | Potency [4] | Potency [5] | Potency [6] | outcome [7] | Potency [8] | Potency [9] | Potency [10] | Potency [11] | Potency [12] | Potency [13] | Potency [14] | Potency [20] | Potency [16]

CN1[C@@H]2CC[C@H]1CC(O)C2 (stereo not given in full)
inactive: Potency [1] | Potency [2] | Potency [3] | Potency [4] | Potency [5] | Potency [6] | outcome [7] | Potency [8] | Potency [9] | Potency [10] | Potency [11] | Potency [12] | Potency [14] | Potency [15] | Potency [20] | Potency [16]

S=C=Nc1ccccc1
inactive: Potency [1] | Potency [2] | Potency [3] | Potency [4] | Potency [5] | Potency [6] | outcome [7] | Potency [8] | Potency [9] | Potency [10] | Potency [11] | Potency [12] | Potency [13] | Potency [14] | Potency [20] | Potency [16]
active: Potency [15] 63.1 µM
